The text below walks through data of PubChem BioAssay.

Calls of active or inactive are those of the source.

The nature of test [1]: small molecules captured by biotinylated probe aFSTL3 – biochemical, small-molecule microarray, fluorescence 635/667, stem cell growth factor project, primary screen (AID 1064).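 Also: measures binding of the biotinylated anti-FSTL3 antibody to printed compounds.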 To be noted: higher = more signal.
Test [2] in a line: binders from COS7 lysate, DM2A8 probe, primary screen, torsin A project, cell lysate, small-molecule microarray, fluorescence 635/667 (AID 1065). To be noted: higher = more signal, COS7 lysate expressing mutant human TOR1A.
Test [3] in a line: small molecules captured by biotinylated probe aFGF2 – biochemical, small-molecule microarray, fluorescence 635/667, stem cell growth factor project, primary screen (AID 1067).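 Also: measures binding of biotinylated aFGF2 protein to printed compounds on slides; z-score merges feature fluorescence and signal-to-noise across triplicate slides.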 To be noted: higher = more signal.
The nature of test [4]: small molecules captured by biotinylated probe aFGF10 – biochemical, small-molecule microarray, fluorescence 635/667, stem cell growth factor project, primary screen (AID 1071).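 Also: score merges 667 nm spot intensity and signal to noise from triplicate slides.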 To be noted: higher = more signal.
Test [5] addresses Neurogenic locus notch homolog protein 2 (Homo sapiens) (UniProt Q04721). The test can be described thus: small molecules binding Notch2 protein – biochemical, small-molecule microarray, 635 nm fluorescence, stem cell growth factors, primary screen (AID 1073). To be noted: higher = more signal.
The target of test [6] is Pro-neuregulin-1, membrane-bound isoform (Homo sapiens) (UniProt Q02297). The test can be described thus: small molecules binding neuregulin-1 protein – biochemical, small-molecule microarray, fluorescence 635/667, psychiatric disease protein project, primary screen (AID 1075).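 Also: score combines 667 nm spot fluorescence with signal to noise.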 To be noted: NRG1 binding, 635 nm fluorescence, higher = more signal.
The subject of test [7] is Neuregulin-1 EGF-like domain. Briefly: small molecules binding NRG1 EGF domain – biochemical, small-molecule microarray, 635 nm fluorescence, primary screen (AID 1081).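 Also: binding of the protein to compounds printed on small-molecule microarray slides.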 To be noted: higher = more signal.
A short description of test [8]: FRG1 expression reporter modulators in myotubes – cell-based, C2C12 myotubes, firefly/Renilla luciferase, luminescence, FRG1 inhibition for FSHD, primary screen (AID 1084). To be noted: FRG1 promoter luciferase, higher = more signal, called active from +8 up or from −8 down.
Test [9] in a line: small molecules captured by biotinylated probe aFST – biochemical, small-molecule microarray, fluorescence 635/667, stem cell growth factor project, primary screen (AID 1086).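 Also: score merges 667 nm fluorescence with signal-to-noise of each printed compound spot.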 Particulars: higher = more signal.
Test [10] is described as follows: binders of probe aHhip on microarray, primary screen, stem cell growth factor project, biochemical, small-molecule microarray, fluorescence 635/667 (AID 1087).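 Also: score merges spot fluorescence at 667nm with spot signal to noise ratio.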 Particulars: higher = more signal.
Test [11] has as its system PRMT1 (protein arginine N-methyltransferase 1). The test can be described thus: small molecules binding arginine methyltransferase PRMT1 – biochemical, small-molecule microarray, 635 nm fluorescence, primary screen (AID 1088).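 Also: binding of Prmt1 protein to compounds spotted on small-molecule microarray slides.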 Particulars: higher = more signal.
Test [12] can be described thus: growth effects on S. cerevisiae YJM789 – YJM789 clinical isolate, OD600, 24 h, basal, primary screen (AID 1089).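 Also: growth of clinical yeast isolate S. cerevisiae YJM 789 seeded 1000 cells per well; test concentration not given here.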 Particulars: higher = more signal, called active from +8 up or from −8 down.
Test [13] can be described thus: S. pombe growth modifiers, basal conditions – strain 972, OD600, 24 h, no modulator, primary screen (AID 1090).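 Also: basal condition with compound alone and no growth modifier present; test concentration not given here.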 To be noted: S. pombe 972 growth, higher = more signal, called active from +8 up or from −8 down.
The nature of test [14]: budding yeast growth modifiers under rapamycin – strain BY4716, OD600, 96 h, primary screen (AID 1091). Also: test concentration not given here. Particulars: S. cerevisiae BY4716 + rapamycin, higher = more signal, called active from +8 up or from −8 down.
Test [15] has as its target Torsin-1A-interacting protein 2 (Homo sapiens) (UniProt Q8NFQ8). The test can be described thus: small molecules binding lysate-expressed LULL1 – cell lysate, human LULL1 lysate, 635/667 nm fluorescence, primary screen (AID 1092).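 Also: probe is lysate of COS7 cells overexpressing human LULL1; score merges per-feature 667 nm fluorescence with signal-to-noise.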 To be noted: small-molecule microarray, hLULL1 lysate binding, 635 nm fluorescence; higher = more signal.
Test [16] is described as follows: optical density change of DRC41 E. coli – strain DRC41, OD650, 24 h, E. coli filamentation project, primary screen (AID 1093).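 Also: MC1000 strain lacking acrAB efflux and sulA so SOS filamentation is blocked; test concentration not given here.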 Particulars: E. coli DRC41 growth, higher = more signal, called active from +8 up or from −8 down.
A short description of test [17]: probe aLefty2 binding to arrayed compounds – biochemical, biotinylated probe, 635/667 nm fluorescence, primary screen (AID 1094).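 Also: score merges spot fluorescence near 667 nm with spot signal-to-noise ratio.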 To be noted: small-molecule microarray, higher = more signal.
Test [18] has as its system Noggin (protein binding on small-molecule microarray). The test can be described thus: small molecules binding Noggin protein – biochemical, 635/667 nm fluorescence, primary screen (AID 1095).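 Also: score merges 667 nm feature fluorescence with signal to noise over triplicate slides.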 To be noted: 635 nm fluorescence, higher = more signal.
Test [19] has as its target Neurogenic locus notch homolog protein 3 (Homo sapiens) (UniProt Q9UM47). Briefly: small molecules binding NOTCH3 protein – biochemical, 635/667 nm fluorescence, primary screen (AID 1096). Particulars: small-molecule microarray, 635 nm fluorescence, higher = more signal.
Test [20] can be described thus: probe aEGFR binding to arrayed compounds – biochemical, biotinylated probe, 635/667 nm fluorescence, primary screen (AID 1097).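 Also: probe is a biotinylated anti-EGFR antibody binding compounds printed on slides; score combines fluorescence near 667 nm and signal to noise of each spot.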 Particulars: small-molecule microarray, higher = more signal.

Chain of Neurogenic locus notch homolog protein 2 (Homo sapiens) (Q04721 whole entry, looked up, canonical isoform): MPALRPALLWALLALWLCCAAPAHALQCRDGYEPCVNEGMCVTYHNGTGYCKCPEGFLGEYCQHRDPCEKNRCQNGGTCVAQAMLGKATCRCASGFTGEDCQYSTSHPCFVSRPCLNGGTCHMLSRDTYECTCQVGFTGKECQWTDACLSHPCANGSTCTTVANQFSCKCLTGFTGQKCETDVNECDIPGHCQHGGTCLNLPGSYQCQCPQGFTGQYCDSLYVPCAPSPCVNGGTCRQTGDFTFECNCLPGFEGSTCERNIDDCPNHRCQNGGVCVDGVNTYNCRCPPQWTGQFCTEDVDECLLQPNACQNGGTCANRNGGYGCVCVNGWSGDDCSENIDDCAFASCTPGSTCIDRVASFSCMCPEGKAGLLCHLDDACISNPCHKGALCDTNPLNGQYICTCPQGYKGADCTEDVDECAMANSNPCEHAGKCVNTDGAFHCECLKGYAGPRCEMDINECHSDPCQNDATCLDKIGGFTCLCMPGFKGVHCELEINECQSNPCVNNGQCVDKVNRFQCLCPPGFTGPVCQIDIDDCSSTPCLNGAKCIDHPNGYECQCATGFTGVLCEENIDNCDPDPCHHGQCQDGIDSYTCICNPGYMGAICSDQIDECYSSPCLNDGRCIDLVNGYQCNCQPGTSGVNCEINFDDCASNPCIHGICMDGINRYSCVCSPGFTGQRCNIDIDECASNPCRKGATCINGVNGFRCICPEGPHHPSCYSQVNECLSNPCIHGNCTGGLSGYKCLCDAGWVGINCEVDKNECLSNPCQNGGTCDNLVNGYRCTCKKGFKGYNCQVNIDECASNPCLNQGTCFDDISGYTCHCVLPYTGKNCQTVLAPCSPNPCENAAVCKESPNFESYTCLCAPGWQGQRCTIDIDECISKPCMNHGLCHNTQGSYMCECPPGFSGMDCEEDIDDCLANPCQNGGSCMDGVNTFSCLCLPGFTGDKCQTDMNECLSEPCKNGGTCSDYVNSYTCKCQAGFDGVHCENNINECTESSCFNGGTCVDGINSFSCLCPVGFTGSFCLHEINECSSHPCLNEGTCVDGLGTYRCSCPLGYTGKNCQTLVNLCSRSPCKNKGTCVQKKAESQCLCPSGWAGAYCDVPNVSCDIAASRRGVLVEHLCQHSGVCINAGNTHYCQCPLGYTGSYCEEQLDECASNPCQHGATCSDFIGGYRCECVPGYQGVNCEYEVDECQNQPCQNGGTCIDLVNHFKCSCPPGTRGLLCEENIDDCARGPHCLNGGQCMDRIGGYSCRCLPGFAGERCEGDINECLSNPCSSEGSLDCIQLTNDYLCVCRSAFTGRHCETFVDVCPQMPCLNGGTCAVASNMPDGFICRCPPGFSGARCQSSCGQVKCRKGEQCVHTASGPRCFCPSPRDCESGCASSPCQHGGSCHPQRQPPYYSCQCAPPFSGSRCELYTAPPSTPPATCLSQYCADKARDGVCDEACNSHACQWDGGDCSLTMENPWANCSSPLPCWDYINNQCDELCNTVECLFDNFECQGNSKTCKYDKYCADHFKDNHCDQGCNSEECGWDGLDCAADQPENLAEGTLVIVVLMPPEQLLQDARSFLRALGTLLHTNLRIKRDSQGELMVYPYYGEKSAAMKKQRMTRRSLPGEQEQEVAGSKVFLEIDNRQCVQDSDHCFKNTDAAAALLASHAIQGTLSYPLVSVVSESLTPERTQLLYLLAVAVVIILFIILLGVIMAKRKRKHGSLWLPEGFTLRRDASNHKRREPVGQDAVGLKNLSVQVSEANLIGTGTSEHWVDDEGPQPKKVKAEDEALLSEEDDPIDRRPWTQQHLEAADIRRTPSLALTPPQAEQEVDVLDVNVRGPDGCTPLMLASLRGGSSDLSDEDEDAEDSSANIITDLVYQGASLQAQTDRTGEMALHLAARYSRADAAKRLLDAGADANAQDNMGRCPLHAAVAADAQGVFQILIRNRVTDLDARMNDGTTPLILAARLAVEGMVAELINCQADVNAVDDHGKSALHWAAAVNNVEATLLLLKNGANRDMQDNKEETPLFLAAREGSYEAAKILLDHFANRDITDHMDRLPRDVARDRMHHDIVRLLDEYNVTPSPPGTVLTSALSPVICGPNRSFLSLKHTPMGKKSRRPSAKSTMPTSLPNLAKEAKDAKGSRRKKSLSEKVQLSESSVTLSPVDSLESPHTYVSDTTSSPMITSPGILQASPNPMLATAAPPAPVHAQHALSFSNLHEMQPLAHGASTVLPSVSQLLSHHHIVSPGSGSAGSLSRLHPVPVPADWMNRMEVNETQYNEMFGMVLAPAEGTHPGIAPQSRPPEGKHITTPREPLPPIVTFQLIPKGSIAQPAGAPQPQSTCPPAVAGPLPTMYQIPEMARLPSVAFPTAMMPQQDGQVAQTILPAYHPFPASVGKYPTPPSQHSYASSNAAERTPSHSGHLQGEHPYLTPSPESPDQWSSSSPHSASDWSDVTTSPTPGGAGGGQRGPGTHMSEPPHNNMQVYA
Chain of Pro-neuregulin-1, membrane-bound isoform (Homo sapiens) (Q02297 whole entry, looked up, the tested form may be a part, canonical isoform): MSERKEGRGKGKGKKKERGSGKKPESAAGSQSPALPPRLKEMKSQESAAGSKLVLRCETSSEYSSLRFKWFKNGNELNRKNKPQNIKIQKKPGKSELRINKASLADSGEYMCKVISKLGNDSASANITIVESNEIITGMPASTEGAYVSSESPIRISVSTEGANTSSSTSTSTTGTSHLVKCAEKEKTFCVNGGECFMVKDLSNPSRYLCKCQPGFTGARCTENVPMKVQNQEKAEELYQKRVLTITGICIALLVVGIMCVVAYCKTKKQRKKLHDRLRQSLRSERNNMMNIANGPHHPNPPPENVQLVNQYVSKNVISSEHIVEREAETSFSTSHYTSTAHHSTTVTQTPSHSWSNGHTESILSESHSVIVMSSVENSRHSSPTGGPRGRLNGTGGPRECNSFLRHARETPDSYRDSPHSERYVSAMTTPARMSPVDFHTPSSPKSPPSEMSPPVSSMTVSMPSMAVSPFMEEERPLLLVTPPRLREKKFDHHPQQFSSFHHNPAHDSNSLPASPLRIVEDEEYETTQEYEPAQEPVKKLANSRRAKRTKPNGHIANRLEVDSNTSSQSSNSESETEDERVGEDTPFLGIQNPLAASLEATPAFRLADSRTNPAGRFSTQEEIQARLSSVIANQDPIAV
Chain of Torsin-1A-interacting protein 2 (Homo sapiens) (Q8NFQ8 whole entry, looked up): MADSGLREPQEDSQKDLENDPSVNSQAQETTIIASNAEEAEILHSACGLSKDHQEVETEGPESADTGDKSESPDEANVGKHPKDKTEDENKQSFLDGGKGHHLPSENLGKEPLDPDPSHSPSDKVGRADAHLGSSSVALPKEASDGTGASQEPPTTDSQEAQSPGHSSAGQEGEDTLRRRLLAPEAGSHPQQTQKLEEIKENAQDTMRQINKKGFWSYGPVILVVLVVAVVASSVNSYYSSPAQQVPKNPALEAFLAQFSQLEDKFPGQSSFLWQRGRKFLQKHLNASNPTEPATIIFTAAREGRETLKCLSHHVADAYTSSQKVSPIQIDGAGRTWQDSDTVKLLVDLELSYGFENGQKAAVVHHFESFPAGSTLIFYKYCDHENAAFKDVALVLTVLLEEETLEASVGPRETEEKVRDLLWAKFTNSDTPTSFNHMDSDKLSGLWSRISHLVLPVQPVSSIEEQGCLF

Take `CCCCCN1CC=CC23O[C@@H]4C=CCOC(=O)[C@@H]4[C@H]2C(=O)N(CCCO)[C@@H]3C1=O` (stereo not given in full): the composite z-score in [1] is -0.295; in test [2], 0.777; in [3], -0.195; in test [4] it was -0.549; in [5], -0.661; in test [6], 2.05. The composite z-score was 1.27 in [7]; -0.643 in [9]; -0.236 in test [10]; 1.55 in [11]; 3.5 in test [15]; -0.221 in test [17]. Moreover, the composite z-score is 0.243 in [18], 0.0152 in [19] and -0.185 in [20]. Also, the z-score in test [8] is -0.482 (inactive); in test [12] it was 0.811 (inactive); in test [13] it was -0.717 (inactive); in test [14], -1.05 (inactive); in test [16] it was 3.09 (inactive).
In the case of `COC(=O)C1=CC(CCCO)=CC(C2CC2)N(Cc2sc3ccccc3c2Cl)C=C1C(=O)OC` (stereo not given), the composite z-score in test [1] was -0.0356; in test [2] it was 0.43; in test [3] it was 0.0216; in test [4], 0.889; in test [5], 1.44; in test [6] it was 1.98. For the same compound, the composite z-score in [7] is 1.08; in test [9] it was 1.1; in test [10] it was -0.266; in test [11], 1.54; in test [15] it was 3.36; in [17] it was 0.198. Besides, the results for the composite z-score in test [18], in test [19] and in test [20] were 0.346, 1.16 and 0.0746, respectively. Further, the z-score in test [8] was -1.73 (inactive); in test [12] it was 0.258 (inactive); in test [13], -3.05 (inactive); in test [14] it was -1.55 (inactive); in test [16], 0.404 (inactive).
For the compound `O=C(CS)NCCCCCCNC(=O)[C@@H]1C[C@@H]2C(=O)N3CCC[C@H]3C(=O)N2[C@@H]1c1ccc(O)cc1`, the composite z-score was 0.525 in test [1]; 0.0083 in test [2]; -0.111 in test [3]; 0.589 in test [4]; -0.473 in test [5]; 0.494 in [6]. In addition, the composite z-score in [7] was 1.38; in test [9], -0.28; in test [10] it was -0.254; in test [11] it was 1.14; in test [15], 2.54; in [17], -0.0903. The values for the composite z-score in [18], in test [19] and in [20] were -0.221, 0.165 and -0.118, respectively. The z-score in [8] is 0.999 (inactive); in test [12], 0.883 (inactive); in [13], 0.626 (inactive); in [14] it was 1.07 (inactive); in test [16], 0.0508 (inactive).
Consider `COCCOC(=O)N1C(=O)[C@@]2(c3cc(C#CCCO)ccc31)[C@H](C(=O)NC[C@H](O)c1ccccc1)[C@H]1C(=O)O[C@H](c3ccccc3)[C@H](c3ccccc3)N1[C@@H]2c1ccc(O)cc1`, for which the composite z-score in test [1] is -0.221; in [2], 0.464; in test [3] it was -0.0058; in test [4] it was 0.627; in [5] it was 0.026; in [6], 1.48. In addition, the composite z-score was 1.21 in test [7]; 0.0399 in test [9]; -0.134 in test [10]; 0.66 in test [11]; 2.35 in test [15]; -0.0862 in test [17]. Further, the composite z-score is 1.7 in [18], 0.459 in [19] and -0.137 in test [20]. For the same compound, the z-score was -1.04 (inactive) in test [8]; 1.22 (inactive) in test [12]; 0.572 (inactive) in [13]; 1.68 (inactive) in test [14]; 0.856 (inactive) in test [16].
For the compound `O=C1O[C@H](c2ccccc2)[C@H](c2ccccc2)N2[C@H]1[C@@H](C(=O)O)[C@]1(C(=O)Nc3ccc(C#CC4(O)CCCCCC4)cc31)[C@H]2c1ccc(OCCO)cc1`, the composite z-score in [1] is -0.133; in test [2] it was -0.337; in test [3], 0.0201; in test [4], 0.564; in test [5], 0.263; in [6], 1.85. Further, the composite z-score in test [7] was 1.14; in [9], 1.07; in test [10], -0.0994; in test [11] it was 1.37; in test [15], 3.58; in test [17], -0.124. In addition, the composite z-score in [18] is -0.338; in test [19] it was 0.528; in test [20], -0.216. Moreover, the z-score was 1.11 (inactive) in [8]; 2.28 (inactive) in test [12]; 0.219 (inactive) in [13]; 0.124 (inactive) in test [14]; -0.831 (inactive) in [16].
